Experimental findings from PubChem BioAssay (NCATS) are described below.

Test [1] concerns the target Cytochrome P450 1A2 (Homo sapiens) (UniProt P05177). Put plainly: p450-cyp1a2 (AID 410; calls by dose curve; note: potency is the fitted concentration of half-maximal effect). An outline of the steps:
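20nM CYP1A2 with 100uM Luciferin-ME (at Km) in 100mM KPO4; compound preincubated 10 min, NADPH regeneration added, 60 min at room temperature. Luciferin quantified by luminescence after detection reagent; normalized to 57 uM furafylline.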

The target in test [2] is Mitogen-activated protein kinase 10 (Mus musculus) (UniProt Q61831). Nature of the test: JNK3 AlphaScreen Assay (AID 530; active = well fitted curve in either direction with a large enough effect, not every such curve was filed as active;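 note: kinase came from lysate of stimulated human HepG2 cells; signal reports phosphorylation of biotinylated GST-cJun 1-79 at Ser73 with 10 µM ATP; series mostly up to about 57 µM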). In a few lines:
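Inhibitors reduce antibody binding to phosphorylated biotin-cJun, lowering AlphaScreen luminescence. Lysates from HepG2 cells pre-activated by IL-1beta plus TNF-alpha supplied JNK3; compounds were titrated.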
For orientation: In Alpha technology, singlet oxygen from a donor bead excites a nearby acceptor bead.

The target in test [3] is 3',5'-cyclic-AMP phosphodiesterase 4B (Homo sapiens) (UniProt Q07343). Nature of the test: qHTS Assay for Inhibitors of PDE-IV (AID 607; active = well fitted activation curve with a large enough effect in the main read-out, with a control signal flat, not every such curve was filed as active). An outline of the steps: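 HEK293 ACTOne cells with CNG channel (1000/well), endogenous PDE4; membrane potential dye, compounds up to 22.9 uM final. Fluorescence Ex 535/Em 590; RO 20-1724 (100 uM final) as reference.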
Sequence of 3',5'-cyclic-AMP phosphodiesterase 4B (Homo sapiens) (Q07343 whole entry, looked up): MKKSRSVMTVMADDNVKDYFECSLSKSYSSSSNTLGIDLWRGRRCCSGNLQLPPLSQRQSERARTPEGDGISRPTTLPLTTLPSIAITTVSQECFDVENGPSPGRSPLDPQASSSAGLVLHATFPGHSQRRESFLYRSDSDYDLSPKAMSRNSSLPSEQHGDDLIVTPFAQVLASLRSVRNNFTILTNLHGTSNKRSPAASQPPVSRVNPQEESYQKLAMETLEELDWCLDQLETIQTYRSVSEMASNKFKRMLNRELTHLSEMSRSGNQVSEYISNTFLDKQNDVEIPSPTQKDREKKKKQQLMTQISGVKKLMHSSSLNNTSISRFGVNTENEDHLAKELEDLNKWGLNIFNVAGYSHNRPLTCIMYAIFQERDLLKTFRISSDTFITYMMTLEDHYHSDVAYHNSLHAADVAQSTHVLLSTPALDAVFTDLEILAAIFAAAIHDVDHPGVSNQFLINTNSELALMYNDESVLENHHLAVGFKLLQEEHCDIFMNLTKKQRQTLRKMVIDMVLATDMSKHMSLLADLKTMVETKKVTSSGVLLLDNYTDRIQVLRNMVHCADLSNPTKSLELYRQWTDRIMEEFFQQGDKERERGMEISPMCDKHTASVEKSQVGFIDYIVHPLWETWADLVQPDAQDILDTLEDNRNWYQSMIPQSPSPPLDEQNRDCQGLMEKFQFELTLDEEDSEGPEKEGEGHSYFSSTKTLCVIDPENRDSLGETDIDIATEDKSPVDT
The target in test [4] is Cytochrome P450 3A4 (Homo sapiens) (UniProt P08684). Put plainly: qHTS Assay for Activators of Cytochrome P450 3A4 (AID 885). Note: nearly all actives have a fitted effect of over 65% in size. An outline of the steps:
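Human CYP3A4 (20 nM) with Luciferin-PPXE at 25 uM (its KM) in 200 mM KPO4; 10 min compound preincubation, then NADPH regeneration and 60 min reaction at RT. Luciferin read by luminescence; normalized to 57 uM ketoconazole full inhibition.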

Test [5] shares this target. Nature of the test: qHTS Assay for Inhibitors and Substrates of Cytochrome P450 3A4 (AID 884). Note: nearly all actives have a fitted effect of over 50% in size. Note: potency is the fitted concentration of half-maximal effect. An outline of the steps: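 20 nM human CYP3A4 with 25 uM Luciferin-PPXE (at KM) in 200 mM KPO4, preincubated 10 min with compound; NADPH regeneration started a 60 min RT reaction. Luciferin detected by luminescence, normalized to 57 uM ketoconazole as full inhibition.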
On the technique in general: In qHTS, concentration-response curves come from the screen itself.

The target in test [6] is Cytochrome P450 2C19 (Homo sapiens) (UniProt P33261). Nature of the test: qHTS Assay for Inhibitors and Substrates of Cytochrome P450 2C19 (AID 899). Note: potency is the fitted concentration of half-maximal effect; nearly all actives have a fitted effect of over 60% in size. In a few lines:
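In 50mM KPO4, the reaction held 5nM enzyme and KM-level (10uM) Luciferin-H EGE; it ran 60 min at 37C after NADPH regeneration and a 10 min compound preincubation. Luminescence values were scaled to 57uM ketoconazole as complete inhibition.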

Inconclusive results are not listed. Calls of active or inactive are those of the source. Unless noted, calls come from the whole dose curve; as a rule, active = well fitted curve in the direction sought with a large enough effect; inconclusive = small, poorly fitted or top-dose-only effect, or another doubt; inactive = no such curve, though single readings can be large; an effect the other way counts as inactive or inconclusive.

Sequence of Cytochrome P450 1A2 (Homo sapiens) (P05177 whole entry, looked up): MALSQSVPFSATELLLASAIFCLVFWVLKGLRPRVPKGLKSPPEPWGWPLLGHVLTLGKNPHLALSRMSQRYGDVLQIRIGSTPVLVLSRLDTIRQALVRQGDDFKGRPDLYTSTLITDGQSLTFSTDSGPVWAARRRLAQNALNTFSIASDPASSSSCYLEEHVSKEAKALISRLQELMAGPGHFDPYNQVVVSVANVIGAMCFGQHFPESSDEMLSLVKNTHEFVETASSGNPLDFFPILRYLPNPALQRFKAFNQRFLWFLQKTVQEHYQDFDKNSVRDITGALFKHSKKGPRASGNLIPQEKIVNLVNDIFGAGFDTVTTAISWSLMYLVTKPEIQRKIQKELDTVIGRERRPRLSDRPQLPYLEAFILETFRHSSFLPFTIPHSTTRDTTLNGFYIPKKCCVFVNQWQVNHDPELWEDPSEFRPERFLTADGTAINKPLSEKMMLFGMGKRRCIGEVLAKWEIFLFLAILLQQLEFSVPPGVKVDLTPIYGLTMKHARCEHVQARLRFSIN
Sequence of Cytochrome P450 2C19 (Homo sapiens) (P33261 whole entry, looked up): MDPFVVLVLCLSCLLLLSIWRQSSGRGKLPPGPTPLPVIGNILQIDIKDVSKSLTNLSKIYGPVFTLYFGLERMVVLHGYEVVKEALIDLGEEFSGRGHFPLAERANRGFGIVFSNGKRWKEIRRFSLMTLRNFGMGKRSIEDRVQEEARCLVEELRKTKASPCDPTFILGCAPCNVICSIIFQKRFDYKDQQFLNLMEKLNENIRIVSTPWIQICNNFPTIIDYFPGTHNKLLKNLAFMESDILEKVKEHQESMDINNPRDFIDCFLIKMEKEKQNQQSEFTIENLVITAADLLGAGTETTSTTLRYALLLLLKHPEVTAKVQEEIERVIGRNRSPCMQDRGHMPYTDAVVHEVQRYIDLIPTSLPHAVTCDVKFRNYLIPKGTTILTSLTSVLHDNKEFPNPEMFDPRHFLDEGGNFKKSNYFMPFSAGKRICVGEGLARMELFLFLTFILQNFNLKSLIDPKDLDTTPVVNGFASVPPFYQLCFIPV
Sequence of Cytochrome P450 3A4 (Homo sapiens) (P08684 whole entry, looked up): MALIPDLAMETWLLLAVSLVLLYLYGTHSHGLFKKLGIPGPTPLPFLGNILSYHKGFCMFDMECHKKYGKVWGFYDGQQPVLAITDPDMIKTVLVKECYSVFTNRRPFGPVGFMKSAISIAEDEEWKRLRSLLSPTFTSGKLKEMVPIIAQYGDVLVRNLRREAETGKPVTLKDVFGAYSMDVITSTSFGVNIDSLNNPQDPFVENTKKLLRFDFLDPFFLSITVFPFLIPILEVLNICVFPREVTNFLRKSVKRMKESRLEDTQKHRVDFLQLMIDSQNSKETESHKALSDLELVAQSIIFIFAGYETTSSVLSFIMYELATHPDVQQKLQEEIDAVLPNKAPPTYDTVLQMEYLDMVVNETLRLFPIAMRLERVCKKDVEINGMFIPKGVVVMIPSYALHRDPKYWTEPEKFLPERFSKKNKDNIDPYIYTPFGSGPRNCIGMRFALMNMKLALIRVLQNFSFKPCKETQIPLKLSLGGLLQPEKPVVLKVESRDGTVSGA

In the case of `C[C@H](CO)NC(=O)[C@@H]1C[C@H]1[C@@H](NP(=O)(c1ccccc1)c1ccccc1)c1ccccc1`, the Potency result in test [1], in test [2], in test [3] and in test [4] was “inactive” throughout.

With `CCCCCC1=C2CNC(C)(C(=O)OC)C=C2C(C)C1=O` (stereo not drawn), in test [1], the Potency is 25.1 µM (active). Further, the Potency result in test [2], in test [3] and in test [4] was “inactive” in each case.

As for `C[C@H](CO)NC(=O)[C@H]1C[C@@H]1[C@H](NP(=O)(c1ccccc1)c1ccccc1)c1ccccc1`, the Potency result in test [1], in test [2], in test [3] and in test [4] was “inactive” throughout.

On to `CC1=C(C(=O)OCc2ccccc2)C(c2ccc(Cl)cc2)NC(=O)N1CCCCCC(=O)O` (stereo not drawn), for which the Potency in test [1] is 25.1 µM (active). Also, the Potency result in test [2], in test [3] and in test [4] was “inactive” in each case.

With `COC(=O)[C@@]1(Cc2ccc(OC)cc2)[C@H]2c3cc(C(=O)N4CCCC4)n(Cc4ccc(Cl)c(C(F)(F)F)c4)c3C[C@H]2CN1C(=O)c1ccccc1`, the Potency in test [1] was 12.6 µM (active). In addition, the Potency entry in test [2], in test [3] and in test [4] was “inactive” each time.

In the case of `CCCCCC1=C2CNC(CCC)(C(=O)OC)C=C2C(C)C1=O` (stereo not drawn), the Potency in test [1] is 31.6 µM (active). For the same compound, the Potency result in test [2], in test [3] and in test [4] was “inactive” in each case.

With `COC(=O)[C@@]1(Cc2ccc(F)cc2)[C@@H]2C(=CC(=O)[C@H]2CC(=O)C(=O)N2CCCC2)CN1C(=O)c1ccccc1`, the Potency result in test [1], in test [2], in test [3] and in test [4] was “inactive” each time.

Consider `O=C(N[C@@H](c1ccccc1)[C@@H]1C[C@H]1C(=O)NCc1ccccn1)OCc1ccccc1`, for which the Potency is 10 µM (active) in test [1], 6.31 µM (active) in test [5] and 7.94 µM (active) in test [6]. The Potency result in test [2], in test [3] and in test [4] was “inactive” each time.

In the case of `COC(=O)[C@@]1(Cc2ccccc2)[C@H]2c3cc(C(=O)N4CCCC4)n(Cc4ccc(C)o4)c3C[C@H]2CN1C(=O)c1ccccc1`, the figures for the Potency in test [1], in test [5] and in test [6] were 12.6 µM (active), 2 µM (active) and 2.51 µM (active), respectively. Also, the Potency result in test [2], in test [3] and in test [4] was “inactive” each time.

Consider `O=C(NCc1nc2ccccc2[nH]1)[C@H]1C[C@@H]1[C@H](NP(=O)(c1ccccc1)c1ccccc1)c1ccccc1`, for which, in test [1], the Potency is 15.8 µM (active). Besides, the Potency result in test [2], in test [3] and in test [4] was “inactive” in each case.

For `C[C@@]1(C(NC(=O)c2cccs2)c2ccc(-c3ccccc3)cc2)C[C@H]1C1CCCCC1` (stereo partly drawn), the Potency result in test [1], in test [2], in test [3] and in test [4] was “inactive” in each case.

`COC(=O)[C@@H]1C[C@H]1[C@@H](NC(=O)c1cnccn1)c1ccccc1`: the Potency in test [1] was 12.6 µM (active). The Potency entry in test [2], in test [3] and in test [4] was “inactive” in each case.

In the case of `COC(=O)C1CC1C(NC(=O)[C@H]1CCCCN1)c1ccccc1` (stereo partly drawn), the Potency entry in test [1], in test [2], in test [3] and in test [4] was “inactive” in each case.

In the case of `C[C@H]1C2=C3C(CC[C@H]4C(OCc5ccc(F)cc5C(F)(F)F)OC[C@](C)([C@@H]34)N(C(=O)OC(C)(C)C)C2)C(CO)C1CO` (stereo partly drawn), in test [1], the Potency was 15.8 µM (active). Moreover, the Potency result in test [2], in test [3] and in test [4] was “inactive” throughout.

Consider `C/C(=C\C1CCCCC1)C(NC(=O)c1ccc(C(F)(F)F)cc1)c1ccc(-c2ccccc2)cc1` (stereo not drawn), for which the Potency entry in test [1], in test [2], in test [3] and in test [4] was “inactive” each time.

In the case of `COC(=O)[C@H]1C[C@@H]1[C@H](NC(=O)Oc1ccc(F)cc1)c1ccccc1`, in test [1], the Potency is 1 µM (active). Further, the Potency result in test [2], in test [3] and in test [4] was “inactive” each time.

As for `COC(=O)C1(CC(C)C)C=C2C(=C(c3ccccc3)C(=O)C2C)CN1` (stereo not drawn), the Potency in test [1] is 15.8 µM (active). The Potency result in test [2], in test [3] and in test [4] was “inactive” each time.

For the compound `COC(=O)[C@H]1C[C@@H]1[C@H](NC(=O)c1ccccc1)c1ccccc1`, the Potency in test [1] is 15.8 µM (active); in test [6], 7.94 µM (active). Further, the Potency result in test [2], in test [3] and in test [5] was “inactive” each time.

Take `C[C@@H](C(=O)O)[C@@H]1C[C@@]1(C)[C@@H](NC(=O)OCc1ccccc1)c1ccccc1`: the Potency entry in test [1], in test [2], in test [3] and in test [4] was “inactive” throughout.

On to `CCc1c2c(nc3ccc(OC)cc13)COC2`, for which the Potency in test [1] was 0.794 µM (active). The Potency result in test [2], in test [3] and in test [4] was “inactive” throughout.

Turning to `COC(=O)C1CC1C(NC(=O)[C@@H]1CCCN1)c1ccccc1` (stereo partly drawn), the Potency in test [1] is 15.8 µM (active). Further, the Potency entry in test [2], in test [3] and in test [4] was “inactive” each time.

On to `COC(=O)[C@@H]1C[C@H]1[C@@H](NC(=O)c1cc(C)on1)c1ccccc1`, for which the Potency in test [1] was 20 µM (active). The Potency result in test [2], in test [3] and in test [4] was “inactive” each time.

For `C[C@@H](C(=O)Nc1ccc2ccccc2c1)[C@@H]1C[C@@]1(C)[C@@H](NC(=O)c1ccncc1Cl)c1ccccc1`, the Potency in test [1] was 25.1 µM (active). The Potency entry in test [2], in test [3] and in test [4] was “inactive” throughout.

Take `C#CCCCC(=O)Nc1ccccc1`: the Potency in test [1] is 20 µM (active). Also, the Potency result in test [2], in test [3] and in test [4] was “inactive” each time.

Consider `CC[C@H]1C2=C3C(CC[C@H]4C(OCc5ccc(F)cc5C(F)(F)F)OC[C@](C)([C@@H]34)N(C(=O)OC(C)(C)C)C2)C(COC)C1COC` (stereo partly drawn), for which the Potency result in test [1], in test [2], in test [3] and in test [4] was “inactive” in each case.

For the compound `COC(=O)C1(C)C=C2C(=C(c3ccccc3)C(=O)C2C)CN1` (stereo not drawn), the Potency in test [1] was 15.8 µM (active). Besides, the Potency result in test [2], in test [3] and in test [4] was “inactive” in each case.

Take `COC(=O)[C@H]1C[C@@H]1[C@H](NC(=O)c1cnccn1)c1ccccc1`: in test [1], the Potency is 15.8 µM (active). Also, the Potency result in test [2], in test [3] and in test [4] was “inactive” in each case.
